According to the supplement of paper PMC13380429:

Tested on: Vero E6 infected with SARS-CoV-2
Assay: inhibition of SARS-CoV-2 cytopathic effect; higher = more antiviral protection, active = above 15
Conditions: 48 h

Measured: inhibition of SARS-CoV-2 cytopathic effect

Cn1cc(-c2cnc3ccc4ccc(CS(=O)(=O)NCc5ccccn5)cc4c(=O)c3c2)cn1
inactive: 1 nM 1.02% | 8.33 nM 0.57% | 100 nM 1.94% | 833.33 nM 3.38% | 10000 nM 1.59%

CCC(CC)(CC(=O)Nc1cccc(/C=C/c2nc(C3CCC3)cs2)c1)C(=O)O [cinalukast]
inactive: 1 nM -1.61% | 8.33 nM 0.18% | 100 nM 0.24% | 833.33 nM 0.4% | 10000 nM 1.8%

Cn1cc(-c2ccc3ncc(Cc4ccc5ncccc5c4)n3n2)cn1
inactive: 1 nM -4.59% | 8.33 nM -2.71% | 100 nM -1.81% | 833.33 nM 2.47% | 10000 nM 3.49%

O=C(O)CCc1ccc(NCc2cccc(Oc3ccccc3)c2)cc1
inactive: 1 nM 1.33% | 8.33 nM -1.1% | 100 nM -1.51% | 833.33 nM -0.16% | 10000 nM -0.27%

Cc1cc(Nc2cc(CN3CCOCC3)c3nc(C)c(Cc4ccc(Cl)cc4F)n3n2)n[nH]1
inactive: 1 nM -0.17% | 8.33 nM 1% | 100 nM -1.28% | 833.33 nM -6.68% | 10000 nM -11.6%

CC(=O)c1c(O)cc(C)oc1=O [dehydroacetic-acid]
inactive: 1 nM 2.87% | 8.33 nM 3.44% | 100 nM 2.94% | 833.33 nM 2.97% | 10000 nM 3.07%

COc1ccc(-n2nc(C(F)(F)F)cc2-c2ccc(Cl)cc2)cc1
inactive: 1 nM 2.57% | 8.33 nM 3.29% | 100 nM 1.98% | 833.33 nM 1.58% | 10000 nM -5.13%

Cc1cccc(C(=O)O)c1O [hydroxytoluic-acid]
inactive: 1 nM -9.06% | 8.33 nM -7.41% | 100 nM -5.24% | 833.33 nM -2.47% | 10000 nM -10.5%

CCCCCNCC(N)=O [milacemide]
inactive: 1 nM 1.56% | 8.33 nM -1.78% | 100 nM 2.01% | 833.33 nM 2.58% | 10000 nM -0.4%

O=c1[nH]c(=O)n([C@H]2C[C@H](O)[C@@H](CO)O2)cc1C(F)(F)F [trifluridine]
inactive: 1 nM -2.13% | 8.33 nM 0.14% | 100 nM 0.73% | 833.33 nM 1.01% | 10000 nM -1.77%

Cc1c(NC(=O)N2CCOCC2)ccc2c1c1ccccc1n2C(C)C
inactive: 1 nM 0.94% | 8.33 nM -0.34% | 100 nM -2.07% | 833.33 nM 2.48% | 10000 nM 0.62%

[I-].[K+] [potassium-iodide]
inactive: 1 nM -3.24% | 8.33 nM -3.7% | 100 nM -1.59% | 833.33 nM 0.38% | 10000 nM -1.54%

C#C[C@]1(O)CC[C@H]2[C@@H]3CCC4=C(CCC(=O)C4)[C@H]3CC[C@@]21C [noretynodrel]
inactive: 1 nM 0.57% | 8.33 nM 0.96% | 100 nM 1.22% | 833.33 nM -5.6% | 10000 nM 0.57%

CCc1ccc(Cc2ccc3c(c2)[C@]2(OC3)O[C@H](CO)[C@@H](O)[C@H](O)[C@H]2O)cc1 [tofogliflozin]
inactive: 1 nM -0.25% | 8.33 nM 0.93% | 100 nM 0.26% | 833.33 nM 1.52% | 10000 nM -0.4%

CN1CCCN=C1/C=C/c1cccs1 [pyrantel-pamoate]
inactive: 1 nM 1.74% | 8.33 nM 1.39% | 100 nM 2.36% | 833.33 nM 0.63% | 10000 nM -3.05%

CC[C@H](C)[C@@H]([C@@H](CC(=O)N1CCC[C@H]1[C@H](OC)[C@@H](C)C(=O)N[C@@H](Cc1ccccc1)c1nccs1)OC)N(C)C(=O)[C@@H](NC(=O)[C@H](C(C)C)N(C)C)C(C)C [dolastatin-10]
inactive: 1 nM -1.47% | 8.33 nM 0.79% | 100 nM -2.31% | 833.33 nM -3% | 10000 nM 0.49%

COC(=O)N[C@@H](C)CNc1nccc(-c2cn(C(C)C)nc2-c2cc(Cl)cc(NS(C)(=O)=O)c2F)n1 [Encorafenib (LGX818)]
inactive: 1 nM 0.31% | 8.33 nM 0.31% | 100 nM 2.88% | 833.33 nM 6.46% | 10000 nM -1.13%

O=C1NC(=O)C(c2cnc3ccccn23)=C1c1cn2c3c(cc(F)cc13)CN(C(=O)N1CCCCC1)CC2
inactive: 1 nM 0.79% | 8.33 nM 7.15% | 100 nM 14.4% | 10000 nM 14.8%
active: 833.33 nM 16%

CN1CCc2cc(Cl)c(O)cc2[C@@H](c2ccccc2)C1
inactive: 1 nM 10.5% | 8.33 nM 6.47% | 100 nM 7.29% | 833.33 nM 2.11% | 10000 nM -0.78%

NS(=O)(=O)OC[C@@H]1C[C@@H](n2ccc3c(N[C@H]4CCc5ccccc54)ncnc32)C[C@@H]1O [pevonedistat]
inactive: 1 nM 1.08% | 8.33 nM 1.45% | 100 nM 2.73% | 833.33 nM -1.35% | 10000 nM -9.75%

O=C(Nc1c[nH]nc1-c1nc2ccc(CN3CCOCC3)cc2[nH]1)NC1CC1
inactive: 1 nM 0.02% | 8.33 nM -0.1% | 100 nM 0.35% | 833.33 nM 0.87% | 10000 nM -5.1%

CC[C@H](CC#N)OC(=O)N[C@@H](C)c1cccc(NC(=O)Nc2ccc(-c3cnco3)c(OC)c2)c1
inactive: 1 nM 0.48% | 8.33 nM 4.56% | 100 nM 0.06% | 833.33 nM 10.2% | 10000 nM 13.2%

Cc1ncc(CN2CC=C(c3ccccc3)CC2)c(N)n1
inactive: 1 nM 0.67% | 8.33 nM 0.52% | 100 nM -0.09% | 833.33 nM 0.15% | 10000 nM 0.43%

CCN(CC)CCNC(=O)c1ccccc1I
inactive: 1 nM 1.9% | 8.33 nM 1.7% | 100 nM 2.44% | 833.33 nM -2.04% | 10000 nM 2.51%

COc1ccccc1N1CCN(CCN2C(=O)c3ccccc3C(C)(C)C2=O)CC1
inactive: 1 nM 0.16% | 8.33 nM -2.9% | 100 nM 2.69% | 833.33 nM -0.3% | 10000 nM 0.21%

CN(Cc1ccccc1)C(=O)[C@H](Cc1ccc2ccccc2c1)NC(=O)[C@@H]1CCCN1C(=O)Nc1ccccc1[N+](=O)[O-]
inactive: 1 nM -0.58% | 8.33 nM 2.06% | 100 nM 3.45% | 833.33 nM 5.13% | 10000 nM 1.31%

Oc1ccc2ccccc2c1Cc1c(O)ccc2ccccc12
inactive: 1 nM 2.61% | 8.33 nM -1.04% | 100 nM 2.9% | 833.33 nM -1.96% | 10000 nM 5.77%

N=C(N)NCCC[C@H](NC(=O)[C@@H]1CCCN1C(=O)[C@@H]1CSSC[C@H](N)C(=O)N[C@@H](Cc2ccc(O)cc2)C(=O)N[C@@H](Cc2ccccc2)C(=O)N[C@@H](CCC(N)=O)C(=O)N[C@@H](CC(N)=O)C(=O)N1)C(=O)NCC(N)=O [vasopressin]
inactive: 1 nM 3.02% | 8.33 nM -0.42% | 100 nM 1.64% | 833.33 nM 0.05% | 10000 nM -0.05%

CC(C)(OCc1nn(Cc2ccccc2)c2ccccc12)C(=O)O [bindarit]
inactive: 1 nM -0.08% | 8.33 nM -0.77% | 100 nM 0.47% | 833.33 nM -2.78% | 10000 nM -0.8%

CC1=C(CC(=O)O)c2cc(F)ccc2/C1=C\c1ccc(S(C)(=O)=O)cc1 [exisulind]
inactive: 1 nM -5.21% | 8.33 nM -2.14% | 100 nM -3.65% | 833.33 nM 0.09% | 10000 nM -2.3%

COC(=O)[C@@H]1C[C@H](OC(C)=O)C(=O)[C@H]2[C@@]1(C)CC[C@H]1C(=O)O[C@H](c3ccoc3)C[C@]21C [salvinorin-A]
inactive: 1 nM -2.48% | 8.33 nM -1.89% | 100 nM -1.61% | 833.33 nM -0.35% | 10000 nM 0.69%

C[C@@H](c1ncncc1F)[C@](O)(Cn1cncn1)c1ccc(F)cc1F [voriconazole]
inactive: 1 nM 0.72% | 8.33 nM 2.08% | 100 nM -2.48% | 833.33 nM -0.46% | 10000 nM 1.37%

Cc1c(-c2ccc(-c3ccccc3F)cc2)nc2ccc(F)cc2c1C(=O)O [brequinar]
inactive: 1 nM 0.47% | 8.33 nM -5.34% | 100 nM -4.42% | 833.33 nM -4.61% | 10000 nM -4.4%

O=C(O)c1ccc2c(c1)C(=O)N(c1cccc(Oc3ccc([N+](=O)[O-])cc3)c1)C2=O
inactive: 1 nM 1.34% | 8.33 nM 0.95% | 100 nM 0.59% | 833.33 nM 1.36% | 10000 nM -0.65%

Nc1nc(NC2CC2)c2ncn([C@H]3C=C[C@@H](CO)C3)c2n1
inactive: 1 nM -0.53% | 8.33 nM -0.06% | 100 nM 0.24% | 833.33 nM 0.84% | 10000 nM 0.33%

CC1(CN)Cc2ccccc2C1
inactive: 1 nM 4.53% | 8.33 nM -3.63% | 100 nM -3.31% | 833.33 nM 1.99% | 10000 nM -3.29%

COc1cc2ncnc(Nc3cccc(Br)c3)c2cc1OC
active: 10000 nM 36.3%
inactive: 1 nM -2.89% | 8.33 nM -3.44% | 100 nM -2.56% | 833.33 nM -11.5%

Cc1ccc(NC(=O)c2cccc(C(C)(C)C#N)c2)cc1Nc1ccc2ncn(C)c(=O)c2c1
inactive: 1 nM 1.24% | 8.33 nM 2.77% | 100 nM -0.67% | 833.33 nM -2.75% | 10000 nM -1.17%

CCC[C@H](N[C@H]1CCc2cc(F)cc(F)c2C1)C(=O)Nc1cn(C(C)(C)CNCC(C)(C)C)cn1
inactive: 1 nM 2.54% | 8.33 nM -2.77% | 100 nM -1.3% | 833.33 nM -9.66% | 10000 nM -10.1%
